In PubChem BioAssay (Tox21) one finds Potency, outcome and max activation data, which are given here for nine compounds.

Several values for one entry are separate records, joined by “and”; a condition that tells them apart may be missing. Identical values can stand only once. A number with no mark means an inactive call. Inconclusive results are not listed. Activity calls are given as the source filed them. Unless noted, calls come from the whole dose curve; as a rule, active = well fitted curve in the direction sought with a large enough effect in the repeat runs; inconclusive = weak or mixed curves; inactive = no such curve, though single readings can be large; an effect the other way counts as inactive or inconclusive.

Test [1] concerns the target Progesterone receptor (Homo sapiens) (UniProt P06401). Description: qHTS assay to identify small molecule agonists of the progesterone receptor (PR) signaling pathway (AID 1346784; calls by dose curve; note: nearly all actives have a fitted effect of over 30% in size). A digest of the protocol: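 HEK 293T PR-UAS-bla reporter cells, 2% charcoal-stripped FBS; 6 hr settle at 37C/5% CO2, compound (DMSO) 16 hr, LiveBLAzer B/G FRET substrate 2 hr RT, fluorescence intensity read.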

The target is the same in test [2]. Description: qHTS assay to identify small molecule antagonists of the progesterone receptor (PR) signaling pathway (AID 1346795; active = well fitted inhibition curve with a large enough effect in the signal ratio in the repeat runs, not every such curve was filed as active; the % refers to the signal ratio). In short, it runs like this:
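Beta-lactamase reporter, HEK293T PR-UAS-bla line; 2% charcoal-stripped FBS; 6 hr pre-incubation, 37C/5% CO2. Compound + R5020 1 nM final, 16 hr. LiveBLAzer B/G FRET substrate, 2 hr RT; fluorescence intensity read.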
Background: qHTS replaces the single test concentration by a dilution series.

Test [3] is described as follows: qHTS assay to identify small molecule agonists of the progesterone receptor (PR) signaling pathway - cell viability counter screen (AID 1346799; calls by dose curve; note: nearly all actives have a fitted effect of over 45% in size). A digest of the protocol: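 HEK293T PR-UAS-bla, 3,000 cells/well, 2% charcoal-stripped FBS; 6 h settle, compound 16 h at 37C/5% CO2; LiveBLAzer 2 h RT, then CellTiter-Glo 30 min RT, luminescence read.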
Test [4] in a line: qHTS assay to identify small molecule antagonists of the TGF-beta/Smad signaling pathway - cell viability counter screen (AID 1346824). Note: nearly all actives have a fitted effect of over 50% in size. In short, it runs like this:
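SBE-bla HEK 293T cells, incubated overnight, then compound plus 0.25 ng/mL TGF-beta1 (stock added) for 5 hr at 37 C. Viability was read in the same wells by CellTiter-Glo luminescence after 30 min at room temperature.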

Test [5] can be described thus: qHTS assay to identify small molecule agonists of the TGF-beta/Smad signaling pathway - cell viability counter screen (AID 1346829). Note: top concentration of the series differs between compounds; nearly all actives have a fitted effect of over 45% in size. A digest of the protocol: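 In parallel with the Smad reporter read, viability of HEK 293T cells stably carrying SBE-bla is quantified by ATP luminescence following 5 hr compound treatment.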
Test [6] in a line: qHTS assay to identify small molecule agonists of the TGF-beta/Smad signaling pathway (AID 1346859; active = well fitted activation curve with a large enough effect in the signal ratio in the repeat runs, not every such curve was filed as active; the % refers to the signal ratio; note: series mostly up to about 77 µM). A digest of the protocol: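 Read-out: fluorescence at 460 and 530 nm (405 nm excitation) after a 2 hr room-temperature incubation with beta-lactamase FRET substrate. SBE-bla HEK 293T cells had been treated with test compounds for 5 hr at 37 C.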
Test [7] addresses Thyrotropin-releasing hormone receptor (Homo sapiens) (UniProt P34981). Description: qHTS assay to identify small molecule antagonists of the thyrotropin-releasing hormone receptor (TRHR) signaling pathway (AID 1346877; active = well fitted inhibition curve with a large enough effect in the repeat runs, not every such curve was filed as active; note: series mostly up to about 51 µM). In short, it runs like this: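 Overnight-plated (18 h, 37 °C) HEK293 cells expressing TRHR were dye-loaded 2 h, treated with compound, then stimulated with TRH at 1 nM final. Fluorescence intensity was captured every second for 3 min.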

The target is the same in test [8]. As to the kind of experiment: qHTS assay to identify small molecule agonists of the thyrotropin-releasing hormone receptor (TRHR) signaling pathway (AID 1346891; calls by dose curve;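 note: HEK293 cells expressing TRHR with calcium dye readout; series mostly up to about 58 µM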). A digest of the protocol:
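HEK293/TRHR cells, 1500 per well, 18 h 37 °C; Ca dye 2 h 37 °C; pin-tool compound addition (agonist mode); kinetic fluorescence 3 min, 1 s reads; 15 concentrations, triplicate.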

A short description of test [9]: Human pregnane X receptor (PXR) small molecule agonists, qHTS cell viability counter screen (AID 1346977). Note: nearly all actives have a fitted effect of over 50% in size. Note: potency is the fitted concentration of half-maximal effect. In short, it runs like this:
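Fluorescence read-out (CellTiter-Fluor) of viability in PXR-Luc HepG2 cells, multiplexed with the luciferase agonist read. Compounds in DMSO added after 5hr plating; 24hr total exposure at 37C, 5% CO2.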

A short description of test [10]: Caspase-3/7 induction in HepG2 cells by small molecules, qHTS assay (AID 1346978). Note: nearly all actives have a fitted effect of over 15% in size. A digest of the protocol: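 Wild-type HepG2 cells, 2,000/well, settled 5 hr at 37 C and 5% CO2, then compound-treated for 17 hr; caspase-3/7 activity read by luminescent Caspase-Glo 3/7 after 30 min at room temperature.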
A short description of test [11]: Caspase-3/7 induction in CHO-K1 cells by small molecules, qHTS cell viability counter screen (AID 1346979). Note: nearly all actives have a fitted effect of over 35% in size. In short, it runs like this:
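CHO-K1 wt, 1,500 cells/well; 5hr pre-incubation 37C/5% CO2; compound pin transfer (DMSO); 16hr exposure; CellTiter-Fluor added, 1hr, fluorescence read.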

A short description of test [12]: Caspase-3/7 induction in CHO-K1 cells by small molecules, qHTS assay (AID 1346980). Note: nearly all actives have a fitted effect of over 15% in size. A digest of the protocol: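 Wild-type CHO-K1 cells exposed to compounds for 17hr at 37 C, 5% CO2. Caspase-3/7 activity then measured by Caspase-Glo 3/7 luminescence after 30min at room temperature.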
Test [13] can be described thus: Caspase-3/7 induction in HepG2 cells by small molecules, qHTS cell viability counter screen (AID 1346981). Note: series mostly up to about 92 µM; nearly all actives have a fitted effect of over 30% in size. A digest of the protocol:
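Treatment of HepG2 cells with DMSO-delivered compounds ran 16 hr at 37 C following a 5-hr pre-incubation of 2,000 cells/well. CellTiter-Fluor fluorescence, read after 1 hr, served as the viability measure in a qHTS format.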

Test [14] has as its target Nuclear receptor subfamily 1 group I member 2 (Homo sapiens) (UniProt O75469). Description: Human pregnane X receptor (PXR) small molecule agonists, qHTS assay (AID 1346982). Note: nearly all actives have a fitted effect of over 35% in size. Note: potency is the fitted concentration of half-maximal effect. In short, it runs like this: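 Stable HepG2 line reporting PXR-mediated CYP3A4 expression via luciferase. Treatment: 24 hr with compounds in DMSO at 37 C. Detection: ONE-Glo luminescence.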
Test [15] is described as follows: qHTS assay to identify small molecule antagonists of the progesterone receptor (PR) signaling pathway - cell viability counter screen (AID 1346798). Note: series mostly up to about 92 µM; nearly all actives have a fitted effect of over 50% in size. In short, it runs like this:
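Luminescence readout (CellTiter-Glo, 30 min, RT) of viability in PR-UAS-bla HEK293T cells exposed to compound and R5020 agonist for 16 hr at 37C, 5% CO2; run in the same wells as the beta-lactamase reporter read.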

Test [16] in a line: qHTS assay to identify small molecule agonists of the estrogen receptor alpha (ER-alpha) signaling pathway in the presence of an antagonist - cell viability counter screen (AID 1259386).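 Note: series mostly up to about 92 µM; cells exposed to compounds for 22 h at 37 °C before the viability read; nearly all actives have a fitted effect of over 30% in size.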 In short, it runs like this: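 The test measures whether compounds kill ER-alpha reporter cells (VM7Luc4E2) under antagonist co-treatment (ICI-182,780, 10.0nM). Fluorescence from CellTiter-Fluor is read after a 22hr exposure.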

The target in test [17] is Nuclear receptor subfamily 1 group I member 2 (Rattus norvegicus) (UniProt Q9R1A7). Description: Rat pregnane X receptor (rPXR) activation by small molecules, qHTS assay (AID 1346983). Note: nearly all actives have a fitted effect of over 20% in size. To be noted: rPXR luciferase reporter cells, One-Glo luminescence, 24 h; max activation: hits give high values. In short, it runs like this: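 Cell-based rPXR activation assay: rPXR cells, 2,000 per well, rested 5hr at 37 C, then exposed to compounds in DMSO for 24 hr at 37 C. Luciferase activity read by One-Glo luminescence after 30 min at room temperature.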
Chain of Nuclear receptor subfamily 1 group I member 2 (Rattus norvegicus) (Q9R1A7 whole entry, looked up): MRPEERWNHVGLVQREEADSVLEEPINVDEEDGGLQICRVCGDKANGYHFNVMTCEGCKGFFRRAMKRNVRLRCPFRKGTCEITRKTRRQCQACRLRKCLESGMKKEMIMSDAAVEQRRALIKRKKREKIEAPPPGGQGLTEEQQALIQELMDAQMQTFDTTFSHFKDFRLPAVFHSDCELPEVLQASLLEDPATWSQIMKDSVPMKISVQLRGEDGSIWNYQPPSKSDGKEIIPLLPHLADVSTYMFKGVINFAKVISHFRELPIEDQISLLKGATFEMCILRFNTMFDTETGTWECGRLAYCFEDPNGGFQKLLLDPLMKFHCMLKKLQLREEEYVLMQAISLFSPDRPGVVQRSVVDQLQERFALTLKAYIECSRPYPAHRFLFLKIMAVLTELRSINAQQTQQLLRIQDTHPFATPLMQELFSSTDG

Test [18] concerns the target Nuclear receptor subfamily 1 group I member 2 (Homo sapiens) (UniProt O75469). As to the kind of experiment: CYP3A4 induction through human pregnane X receptor (PXR) by small molecules, qHTS assay (AID 1346984). Note: nearly all actives have a fitted effect of over 40% in size. In short, it runs like this:
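After 24 h at 37C with compound, DPX-2 cells (HepG2, co-transfected PXR response element and CYP3A4 promoter-luciferase) got 3uM final P450-Glo Luciferin-IPA for 3 h; One-Glo luminescence followed.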
% is set by controls: 0 for no effect and ±100 for the full control effect.

Chain of Thyrotropin-releasing hormone receptor (Homo sapiens) (P34981 whole entry, looked up): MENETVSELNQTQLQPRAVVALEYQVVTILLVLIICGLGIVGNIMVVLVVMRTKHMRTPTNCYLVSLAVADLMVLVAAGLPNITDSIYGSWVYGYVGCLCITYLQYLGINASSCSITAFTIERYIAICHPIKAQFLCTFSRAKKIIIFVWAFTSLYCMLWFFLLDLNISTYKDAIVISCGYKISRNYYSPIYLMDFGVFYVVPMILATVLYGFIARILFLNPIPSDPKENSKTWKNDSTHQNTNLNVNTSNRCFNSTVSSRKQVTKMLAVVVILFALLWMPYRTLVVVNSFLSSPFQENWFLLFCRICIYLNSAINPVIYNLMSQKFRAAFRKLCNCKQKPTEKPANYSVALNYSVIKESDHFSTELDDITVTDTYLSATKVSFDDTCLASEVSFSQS
Chain of Progesterone receptor (Homo sapiens) (P06401 whole entry, looked up): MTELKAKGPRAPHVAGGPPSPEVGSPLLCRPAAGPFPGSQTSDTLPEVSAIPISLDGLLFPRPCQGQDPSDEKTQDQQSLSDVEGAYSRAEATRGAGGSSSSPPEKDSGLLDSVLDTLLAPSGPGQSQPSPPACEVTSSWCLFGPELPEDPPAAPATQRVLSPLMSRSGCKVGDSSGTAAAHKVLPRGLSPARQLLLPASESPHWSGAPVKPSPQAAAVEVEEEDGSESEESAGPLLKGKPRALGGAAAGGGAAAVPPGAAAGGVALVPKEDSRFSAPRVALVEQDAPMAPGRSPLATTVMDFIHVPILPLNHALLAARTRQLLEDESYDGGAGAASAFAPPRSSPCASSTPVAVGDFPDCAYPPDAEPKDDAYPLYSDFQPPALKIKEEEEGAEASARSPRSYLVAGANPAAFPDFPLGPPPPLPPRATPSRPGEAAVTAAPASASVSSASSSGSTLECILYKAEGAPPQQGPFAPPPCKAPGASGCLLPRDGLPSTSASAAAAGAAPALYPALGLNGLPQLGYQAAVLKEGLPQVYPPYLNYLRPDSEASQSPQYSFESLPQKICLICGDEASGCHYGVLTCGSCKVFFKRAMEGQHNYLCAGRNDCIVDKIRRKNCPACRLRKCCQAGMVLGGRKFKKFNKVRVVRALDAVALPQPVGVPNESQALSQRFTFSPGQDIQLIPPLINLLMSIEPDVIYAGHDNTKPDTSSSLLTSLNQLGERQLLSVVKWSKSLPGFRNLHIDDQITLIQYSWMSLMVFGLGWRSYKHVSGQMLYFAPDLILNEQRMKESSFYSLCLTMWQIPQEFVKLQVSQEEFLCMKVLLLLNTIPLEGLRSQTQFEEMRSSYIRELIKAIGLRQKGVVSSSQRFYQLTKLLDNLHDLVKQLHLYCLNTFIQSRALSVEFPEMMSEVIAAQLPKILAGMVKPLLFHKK
Chain of Nuclear receptor subfamily 1 group I member 2 (Homo sapiens) (O75469 whole entry, looked up): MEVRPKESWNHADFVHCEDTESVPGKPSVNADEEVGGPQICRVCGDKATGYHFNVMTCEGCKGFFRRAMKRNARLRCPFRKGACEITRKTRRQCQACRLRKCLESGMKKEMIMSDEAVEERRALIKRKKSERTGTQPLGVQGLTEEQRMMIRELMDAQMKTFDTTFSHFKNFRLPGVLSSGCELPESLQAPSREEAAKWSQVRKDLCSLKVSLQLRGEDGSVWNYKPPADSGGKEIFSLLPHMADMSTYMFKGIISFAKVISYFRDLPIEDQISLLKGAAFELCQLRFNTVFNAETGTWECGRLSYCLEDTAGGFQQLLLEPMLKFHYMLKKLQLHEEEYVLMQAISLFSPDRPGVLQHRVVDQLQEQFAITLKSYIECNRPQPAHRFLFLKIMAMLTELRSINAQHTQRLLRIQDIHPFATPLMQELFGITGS

As for `Cc1ccc(N)cc1[N+](=O)[O-]`, the Potency entry in test [1], in test [2], in test [3], in [9] and in test [11] was “inactive” each time. Besides, the compound was called inactive in test [4], in [5], in [6], in test [7], in test [8] and in [10]. The outcome in [12] and in [13] was inactive. Moreover, the Potency in [14] is 10.9 µM (active).

Turning to `CC(C)=CCC/C(C)=C/C(=O)O`, the Potency result in [1], in [15], in [3], in test [9], in test [11] and in test [14] was “inactive” each time. Further, the result in [4], in [5], in test [6], in [7], in [8] and in test [10] was inactive. Moreover, in test [12], the call was inactive.

As for `OC[C@H]1O[C@@H]2O[C@H]3[C@H](O)[C@@H](O)[C@@H](O[C@H]4[C@H](O)[C@@H](O)[C@@H](O[C@H]5[C@H](O)[C@@H](O)[C@@H](O[C@H]6[C@H](O)[C@@H](O)[C@@H](O[C@H]7[C@H](O)[C@@H](O)[C@@H](O[C@H]8[C@H](O)[C@@H](O)[C@@H](O[C@H]9[C@H](O)[C@@H](O)[C@@H](O[C@H]1[C@H](O)[C@H]2O)O[C@@H]9CO)O[C@@H]8CO)O[C@@H]7CO)O[C@@H]6CO)O[C@@H]5CO)O[C@@H]4CO)O[C@@H]3CO`, the Potency entry in test [15], in test [3], in [9], in test [11] and in [14] was “inactive” each time. Further, the call in test [4], in test [5], in test [6], in test [7], in [8] and in test [10] was inactive. The result in test [12] and in test [13] was inactive.

For the compound `CCCCN(CCO)CCO`, the outcome in test [16], in test [4], in test [5], in [6], in [7] and in [8] was inactive. Moreover, the compound was called inactive in test [10], in test [12] and in test [13]. Further, the Potency result in test [15], in [9], in test [11] and in test [14] was “inactive” each time.

Take `COc1cc(C(=O)N2CCOCC2)cc(OC)c1OC`: the outcome in [16], in test [4], in test [5], in test [6], in test [10] and in test [12] was inactive. Also, the result in [13] was inactive. The Potency entry in test [15], in test [3], in [9], in [14] and in [18] was “inactive” throughout. In addition, the max activation in test [17] is -6.89% and 0.152%.

In the case of `CCC(=O)/C=C/c1ccc(OC)cc1`, the result in [16], in test [4], in test [5], in test [6], in [7] and in [8] was inactive. Moreover, the outcome in test [10], in [12] and in [13] was inactive. Moreover, the Potency entry in [1], in test [15], in [9] and in test [11] was “inactive” throughout.

Regarding `O=C(O)CCNC(=O)c1ccc(N=Nc2ccc(O)c(C(=O)O)c2)cc1`, the Potency entry in test [1], in test [2], in test [15], in test [9], in [14] and in test [18] was “inactive” in each case. For the same compound, the compound was called inactive in [4], in [5], in test [6], in test [7], in [8] and in [10]. Moreover, the outcome in test [12] was inactive. Further, the max activation in test [17] is -1.98%.

As to `CCOC(=O)Nc1ccc2c(c1)N(C(=O)CCN1CCOCC1)c1ccccc1S2`, the outcome in [16], in [4], in [5], in [6], in test [10] and in [12] was inactive. For the same compound, in [13], the outcome was inactive. The Potency entry in test [1], in test [3], in test [9] and in test [11] was “inactive” each time. Besides, in [14], the Potency was 7.5 µM (active).

As for `CN(C)C(=O)C(CCN1CCC(O)(c2ccc(Cl)cc2)CC1)(c1ccccc1)c1ccccc1`, the Potency result in test [1], in test [15], in test [3] and in test [14] was “inactive” each time. Moreover, the result in test [4], in test [5], in test [7], in [8] and in [12] was inactive. Also, the Potency in [9] was 23.7 µM (active).
